Measurements taken from PubChem BioAssay AID1030 (National Center for Advancing Translational Sciences (NCATS), 2008).
Hit rate of the full screen: of about 220,000 compounds, about 16,000 (7.3%) were called active. About 25% were inconclusive and are not listed. The sample as a whole holds a higher share of actives than the screen did. Values without a mark were called inactive. The call rests on the fitted dose curve; in most records, active means well fitted inhibition curve with a large enough effect (not every such curve was filed as active); inconclusive means small, poorly fitted or top-dose-only effect, or another doubt; inactive means no such curve, though single readings can be large or run the other way.

These molecules were tested against Aldehyde dehydrogenase 1A1 (Homo sapiens) (UniProt P00352) (assay: qHTS Assay for Inhibitors of Aldehyde Dehydrogenase 1 (ALDH1A1)). Details: Purified ALDH1A1, NADH fluorescence, propionaldehyde substrate; series mostly up to 75.3 µM; activity, negative = inhibition: at the top concentration.
Chain of Aldehyde dehydrogenase 1A1 (Homo sapiens) (P00352 whole entry, looked up): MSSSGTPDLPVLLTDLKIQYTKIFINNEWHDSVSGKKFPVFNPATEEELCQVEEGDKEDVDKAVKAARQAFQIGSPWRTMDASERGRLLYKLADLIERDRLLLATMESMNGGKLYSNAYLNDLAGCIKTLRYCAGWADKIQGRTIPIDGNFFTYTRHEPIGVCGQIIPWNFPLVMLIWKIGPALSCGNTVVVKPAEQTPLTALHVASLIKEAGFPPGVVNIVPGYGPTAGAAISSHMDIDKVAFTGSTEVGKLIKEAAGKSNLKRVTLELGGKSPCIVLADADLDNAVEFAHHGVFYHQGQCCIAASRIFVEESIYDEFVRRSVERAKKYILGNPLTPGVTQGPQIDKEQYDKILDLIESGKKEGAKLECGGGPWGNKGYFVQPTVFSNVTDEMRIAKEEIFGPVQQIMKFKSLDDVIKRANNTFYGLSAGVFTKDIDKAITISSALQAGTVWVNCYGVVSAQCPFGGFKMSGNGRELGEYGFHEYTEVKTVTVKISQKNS
Potency means the concentration at half of the fitted maximal effect.
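Wherever activity, negative = inhibition is given: plate controls were no enzyme wells and a reference inhibitor.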

Going from O=C(Nn1cnc2ccccc2c1=O)c1ccccc1 to Cc1cccc(C(=O)Nc2ccccc2C(=O)NCc2cccnc2)c1, the “activity, negative = inhibition” value falls from 9.63% to 3.55%.

First: C=CCC1(CC=C)CCCN1C(=O)CC1C(=O)NCCN1Cc1ccccc1OC (stereo not given)
Second: C=CCn1c(COc2ccccc2F)nnc1SCC(=O)N1CC(=O)Nc2ccccc21
The “activity, negative = inhibition” value of the first is higher: -3.44% for the first, -4.67% for the second.

Compared with COCCC(=O)Nc1ccc2c(c1)CN(C(=O)CCOC)CC2, CCOc1ccc(C(=O)Nc2cccc(SC)c2)cc1 is higher in “activity, negative = inhibition” value: -1.97% for the first, 2.45% for the second.

Going from CNc1[nH]ncc1[N+](=O)[O-] to CC(=O)c1cc(C#N)c(SCC(=O)Nc2nccs2)nc1C, the “activity, negative = inhibition” value falls from 11.1% to 2.59%.

First: COc1cc(NS(=O)(=O)c2ccc(NC(=O)CN3C(=O)c4ccccc4C3=O)cc2)ncn1
Second: COc1cc(C(=O)N2C(=O)c3cccc(N)c3C2=O)cc(OC)c1OC
The “activity, negative = inhibition” value of the first is higher: 5.24% for the first, -4.58% for the second.

First: COc1ccc(CCCc2nnc(SCc3nc4ccccc4c(=O)[nH]3)n2C)cc1
Second: CCn1c(COc2c(C)cccc2C)nnc1SCc1nc2ccccc2c(=O)[nH]1
The “activity, negative = inhibition” value of the first is lower: -1.66% for the first, 1.86% for the second.

First: CCCOC1CCCN(Cc2cn(C)nc2-c2ccccc2F)C1 (stereo not given)
Second: Cn1c(Cc2cccc3ccccc23)nnc1SCC(=O)N1CCN(c2cccc(Cl)c2)CC1
The “activity, negative = inhibition” value of the first is higher: -2.39% for the first, -8.34% for the second.

Going from O=C(C1CCCO1)N(c1ccc(F)cc1)C1C=CS(=O)(=O)C1 (stereo not given) to COC(=O)c1ccc(N(CC(=O)NC2CCCC2)C(=O)CNC(=O)c2ccco2)cc1, the “activity, negative = inhibition” value falls from 15.7% to 2.08%.

First: CCCC[C@@H]1C[C@H]1C(NC(=O)c1ccc(-c2ccccc2)cc1)c1ccc(-c2ccccc2)cc1 (stereo not given in full)
Second: COc1cc(/C=C2/C(=O)ON=C2C)ccc1OCc1ccccc1F
The “activity, negative = inhibition” value of the first is higher: 6.85% for the first, 4.25% for the second.

Going from CC(C)(C)NC(=O)C(=O)NN=C1CCCCCCC1 to Fc1ccc2nc(N3CCCCC3)sc2c1, the “activity, negative = inhibition” value rises from 6.41% to 19.6%.

Compared with Fc1cc(F)c2nc(N3CCOCC3)sc2c1, Cc1cc(C)nc(NC(=O)/C=C/c2ccc(Cl)cc2)n1 is lower in “activity, negative = inhibition” value: 7.48% for the first, -2.35% for the second.

Compared with Cc1cc(C)cc(N(CC(=O)NCCSCc2ccco2)S(C)(=O)=O)c1, C/C=C/c1ccc(OCCOc2ccc(C=O)cc2OC)c(OC)c1 is higher in “activity, negative = inhibition” value: -2.35% for the first, 1.06% for the second.

COc1ccc(C)cc1-n1nnnc1SCc1nc2ccccc2c(=O)[nH]1 was tested, and the Potency was 39.8 µM (active).
With CCCC[C@@H]1C[C@H]1C(NC(=O)c1ccco1)c1ccc(C(=O)OC)cc1 (stereo not given in full) the Potency was 22.4 µM (active).
With c1c2c(cc3sc(N4CCCCC4)nc13)OCCO2 the Potency was 20 µM (active).
For Nn1c(Cc2cccc3ccccc23)nnc1SCC(=O)N1CC(=O)Nc2ccccc21, the Potency was 17.8 µM (active).
CCOC(=O)N1CC=C2C(C#N)=C(N)C(C#N)(C#N)[C@H](c3cccs3)[C@H]2C1 was tested, and the Potency was 20 µM (active).
COc1cc(/C=C2/C(=O)ON=C2C)ccc1OCc1cccc(F)c1 was tested, and the Potency was 10 µM (active).
